Reference: PubChem BioAssay (NCI)
The panel holds about 79,000 compounds, 15% with a hit somewhere; the sample as a whole holds those more often. Rule as the data show it: active = growth inhibition above about 70%; inactive = the rest.

Experiments:
[1] = NCI Yeast Anticancer Drug Screen. Data for the rad50 strain (AID 155);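 also: 0% = growth of vehicle-only cultures of the same strain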; details: S. cerevisiae rad50 strain growth inhibition; at 50.0 µM; hits give high values
Procedure, shortened: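 DNA repair mutant yeast, compound exposure, growth read-out; inhibition is taken relative to vehicle.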

[2] = NCI Yeast Anticancer Drug Screen. Data for the mec2-1 strain (AID 157); details: S. cerevisiae mec2-1 strain, at 50.0 µM, hits give high values
Procedure, shortened: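 Yeast mec2-1 mutant treated with compound. Readout: growth inhibition vs vehicle controls.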

[3] = NCI Yeast Anticancer Drug Screen. Data for the sgs1 mgt1 strain (AID 161);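 also: 0% = growth of cultures given vehicle only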; details: S. cerevisiae sgs1 mgt1 strain, at 50.0 µM, hits give high values
Procedure, shortened: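 Read-out: growth inhibition vs vehicle controls. Cells: mutant yeast strain deficient in DNA damage repair.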

[4] = NCI Yeast Anticancer Drug Screen. Data for the cln2 rad14 strain (AID 165);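 also: 0% = growth equal to vehicle treated cultures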; details: S. cerevisiae cln2 rad14 strain, at 50.0 µM, hits give high values
Procedure, shortened: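 cln2 rad14 yeast strain; compound exposure; growth inhibition read vs vehicle controls.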

[5] = NCI Yeast Anticancer Drug Screen. Data for the bub3 strain (AID 167); details: S. cerevisiae bub3 mutant strain, at 50.0 µM, hits give high values
Procedure, shortened: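 In this screen, a yeast mutant lacking normal mitotic checkpoint function is challenged with compound. Relative growth versus vehicle gives the inhibition value.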

[6] = NCI Yeast Anticancer Drug Screen. Data for the mlh1 rad18 strain (AID 175); details: S. cerevisiae mlh1 rad18 strain growth inhibition; at 50.0 µM; hits give high values
Procedure, shortened: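 Yeast w/ defined DNA-repair lesions; compound exposure; growth vs vehicle controls → % inhibition.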

Measured: growth inhibition

CCC/C=C/C=C/C1CC(O)C(O)C(=O)C1CO (stereo not given)
inactive: [1] 5.25% | [2] -29.6% | [3] 17.1% | [4] 7.9% | [5] 1.9% | [6] -0.7%

CC(=O)Nc1ccc(Nc2nc(=O)[nH]c(=O)[nH]2)cc1
inactive: [1] -3.2% | [2] -12.6% | [3] 13.1% | [4] -0.55% | [5] -1.6% | [6] -32.6%

CC(N)C(=O)NC(C(=O)NC1C(O)OC(CO)C(O)C1O)C(C)C (stereo not given)
inactive: [1] 6.1% | [2] -17.2% | [3] -17.4% | [4] 7.95% | [5] 7.1% | [6] -5.75%

CCO/C=C1/N=C(c2ccc3ccccc3c2)OC1=O
inactive: [1] 35.9% | [2] 9.8% | [3] 13.3% | [4] -23.7% | [5] -32.2% | [6] 14%

CCCSc1ccc([N+](=O)[O-])cc1[N+](=O)[O-]
inactive: [1] 31.8% | [2] -5.6% | [3] 25.2% | [4] 1% | [5] -5.35% | [6] 32.8%

N#C/C(=C\c1ccccc1)C(NO)Nc1ccccc1 (stereo not given)
inactive: [1] -31.1% | [2] -10.2% | [3] -1.4% | [4] 0.05% | [5] 6.65% | [6] -14.8%

CCC(C#N)NC1CCN(Cc2ccccc2)CC1 (stereo not given)
inactive: [1] 1.3% | [2] -23.1% | [3] -2.05% | [4] 6.1% | [5] -7.75% | [6] 5.85%

O=C(NCCc1ccccc1)c1c(O)c2ccccc2[nH]c1=O
inactive: [1] 5.85% | [2] 11.9% | [3] 23.7% | [4] 18.2% | [5] 14.1% | [6] 10%

COCN(Cc1ccccc1)C[Si](C)(C)C
inactive: [1] 39.5% | [2] 2% | [3] 1.3% | [4] -20% | [5] 14.2% | [6] -9.6%

S=C1SC(=Nc2ccccc2)C(=Nc2ccccc2)N1c1ccccc1
inactive: [1] -21.1% | [2] -15.9% | [3] 6.7% | [4] -37.1% | [5] -19.5% | [6] -20.6%

Clc1ccc(Cl)c(Nc2ccnc(SCc3ccccc3)n2)c1
inactive: [1] 42.1% | [2] 25.9% | [3] -27.5% | [4] 14.4% | [5] -7% | [6] 24.9%

O=S(=O)(c1cccc(C(F)(F)F)c1)N(CCCCN(S(=O)(=O)c1cccc(C(F)(F)F)c1)S(=O)(=O)c1cccc(C(F)(F)F)c1)S(=O)(=O)c1cccc(C(F)(F)F)c1
inactive: [1] -13.8% | [2] -11.6% | [3] -20.7% | [4] -20.2% | [5] -19.2% | [6] -6.6%

Cc1nc(Nc2ccc([N+](=O)[O-])cc2)sc1C(=O)/C=C/c1ccc(N(C)C)cc1
inactive: [1] 5.1% | [2] -6.85% | [3] 5.6% | [4] 16.2% | [5] 18.6% | [6] -1.1%

Cc1c(C(=O)CC(=O)C(=O)Nc2ccccc2C(F)(F)F)[n+](=O)c2ccccc2n1[O-]
inactive: [1] 5.4% | [2] 8.05% | [3] -9.4% | [4] 16.9% | [5] 3.55% | [6] -6.45%

COC(=O)O[C@H]1CC[C@@]2(C)C(=CC[C@H]3[C@@H]4CC[C@H]([C@H](C)CCCC(C)C)[C@@]4(C)CC[C@@H]32)C1
inactive: [1] -21.6% | [2] -29.8% | [3] -5.6% | [4] 6.75% | [5] -11.8% | [6] -5.3%

CC(C)Oc1ccc(C(N)=S)c2ccccc12
inactive: [1] -0.55% | [2] 4.75% | [3] -0.85% | [4] -29.1% | [5] -1% | [6] 14.1%

Cc1[nH]c(=O)nc2nc3ccc(Cl)cc3c(NCCNCCO)c12
inactive: [1] -37.5% | [2] -42.4% | [3] 24.1% | [4] 3.5% | [5] -0.9% | [6] -43.6%

NC(=S)N/N=C1\C(=O)N(CCc2ccccc2)C(=O)C1C(=O)NCCc1ccccc1 (stereo not given)
inactive: [1] -16.4% | [2] -27.7% | [3] -35.6% | [4] 14.1% | [5] -5.8% | [6] -15.2%

CC1CCC(C(C)(C)NO)C(=O)C1 (stereo not given)
inactive: [1] -2.8% | [2] 0% | [3] -4.8% | [4] -8.1% | [5] -2.1% | [6] 0.7%

CCCCCCC(C)C(CC)(C(=O)OCC)C(=O)OCC (stereo not given)
inactive: [1] -16.1% | [2] 6.55% | [3] -0.2% | [4] 12.1% | [5] -14.3% | [6] 7.65%

Cc1ccc(SC(F)(F)C(F)C(F)(F)F)cc1 (stereo not given)
inactive: [1] -4.65% | [2] -3.6% | [3] -7.75% | [4] 9.45% | [5] 7.9% | [6] -1.1%

O=C(c1ccccc1)C1CC2C=CC1C2 (stereo not given)
inactive: [1] 4.3% | [2] -8.25% | [3] 2.4% | [4] 36.9% | [5] -0.7% | [6] 17.2%

O=C1C2C3(CCl)C1C23CCl (stereo not given)
inactive: [1] 23.9% | [2] 46.6% | [3] 37.6% | [4] 10.4% | [5] 18.2% | [6] 40.6%

CC(C)c1ccc(C=O)cc1
inactive: [1] 18.3% | [2] 31% | [3] -21.5% | [4] -12.2% | [5] -9.15% | [6] 11.4%

c1ncncn1
inactive: [1] 7.5% | [2] 5.95% | [3] 10.1% | [4] 3.05% | [5] 5.25% | [6] -7.85%

Cc1ccc(C(C)C)c(OC(=O)NCCCCCCNC(=O)Oc2cc(C)ccc2C(C)C)c1
inactive: [1] -11% | [2] -4.2% | [3] 10.7% | [4] 11.1% | [5] -7.2% | [6] 9.05%

C=C(C)CBr
inactive: [1] -17.1% | [2] -7.55% | [3] -5.95% | [4] 5.35% | [5] -5.45% | [6] -3.5%

CC(C)Cc1ccc(NC2=C(Cl)C(=O)c3ccccc3C2=O)cc1
inactive: [1] 19.3% | [2] 19.7% | [3] 13.7% | [4] 25.1% | [5] 15.1% | [6] 28.1%

O=C(O)C1CCN(C(=O)Cc2ccccc2)CC1
inactive: [1] -12.5% | [2] -1.95% | [3] -2.15% | [4] -5.6% | [5] 0.05% | [6] -14.7%

COc1c(C)c2c(c(C)c1Cl)Oc1c(C=O)c(O)c(Cl)c(C)c1C(=O)O2
inactive: [1] 55% | [2] 25.4% | [3] 44.9% | [4] 23.6% | [5] 29.4% | [6] 54.4%

CCS(=O)CCO (stereo not given)
inactive: [1] -22.7% | [2] -20.4% | [3] -15.8% | [4] -21.8% | [5] 10.8% | [6] -14.2%

CC(C)/C(=N\N=C(\c1ccccc1)C(C)C)c1ccccc1
inactive: [1] -2.6% | [2] 25.5% | [3] 3% | [4] -7.7% | [5] 16.3% | [6] 18.1%

O=c1cc2c(n[nH]1)CCCC2
inactive: [1] 8.85% | [2] 4.55% | [3] 2.55% | [4] 16.9% | [5] -0.75% | [6] 11.4%

Cc1ccc(C(=O)OC2C3(C)CCC(C3)C2(C)C)cc1 (stereo not given)
inactive: [1] 15.9% | [2] 18.3% | [3] 14.3% | [4] -37.2% | [5] 10.2% | [6] -0.15%

C=CCC12CC(COc3ccccc3C(N)=O)OC1=Nc1ccccc1NC2=O (stereo not given)
inactive: [1] 0.55% | [2] 0.25% | [3] -27.6% | [4] -1.8% | [5] 0.8% | [6] -5.05%
